MEKK3 PB1 HTS: raises or lowers MEK5 binding to the human MEKK3 PB1 domain | Q99759 | bead-based flow cytometry, Alexa488-MEK5 binding to MEKK3; actives lie on both sides; 0 = blocked by unlabeled MEK5, 100 = vehicle | binding response (% of control), % at 10 µM | hit rate 1.4% among 290,000;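 active = binding response more than 3 SD above or below the average of its plate-row segment, actives on both sides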;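 note: Alexa488 bead fluorescence after subtracting the streptavidin-only scavenger bead signal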
Target sequence (Q99759 whole entry, looked up, the tested form may be a part): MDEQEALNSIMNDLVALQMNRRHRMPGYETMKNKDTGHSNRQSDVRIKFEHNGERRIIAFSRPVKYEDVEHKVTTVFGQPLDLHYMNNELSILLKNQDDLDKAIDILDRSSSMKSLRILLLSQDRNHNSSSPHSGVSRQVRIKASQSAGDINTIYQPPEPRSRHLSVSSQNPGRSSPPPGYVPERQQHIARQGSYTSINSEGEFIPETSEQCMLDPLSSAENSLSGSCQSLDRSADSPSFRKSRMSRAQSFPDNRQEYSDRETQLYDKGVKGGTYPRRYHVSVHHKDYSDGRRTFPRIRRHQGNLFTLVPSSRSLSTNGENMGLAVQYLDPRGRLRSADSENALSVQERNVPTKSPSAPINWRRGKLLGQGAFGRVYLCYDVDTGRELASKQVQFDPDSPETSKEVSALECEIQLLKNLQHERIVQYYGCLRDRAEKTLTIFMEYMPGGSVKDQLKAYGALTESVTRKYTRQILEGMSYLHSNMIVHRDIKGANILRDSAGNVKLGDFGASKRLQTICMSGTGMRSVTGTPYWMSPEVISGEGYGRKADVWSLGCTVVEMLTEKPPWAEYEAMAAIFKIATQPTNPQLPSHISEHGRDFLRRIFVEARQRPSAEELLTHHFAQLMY
MEKK2wt PB1 HTS: raises or lowers MEK5 binding to wildtype human MEKK2 PB1 domain; binding response (% of control), % at 10 µM; bead flow cytometry, Alexa488-MEK5 binding to MEKK2 WT; actives lie on both sides; Q9Y2U5; hit rate 1.1% among 290,000; AID 1531; in the data active = binding response below about 67% or above about 130%
Arbovirus inh: arbovirus infection inhibition; arbovirus infection cell-based antiviral screen; inhibition, % at 10 µM; hit rate 0.37% among 200,000; in the data active = inhibition above about 30%
MEKK2mut PB1 HTS: signal of MEK5 binding to mutant human MEKK2 PB1 domain. bead flow cytometry, Alexa488-MEK5 binding to MEKK2 mutant. percent response, % at 10 µM. hit rate 0.35% among 290,000; in the data active = percent response above about 24%, passing the limit was not always enough
Pf gametocyte: inhibitors of late stage P. falciparum gametocyte viability; AID 743093; hit rate 0.065% among 150,000; P. falciparum stage V gametocytes, ATP luminescence, 24 h; inhibition, % at 10.9 µM;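 active = inhibition above the mean plus 3 SD of compounds within the control limits, set per campaign, cut at about 38% in these data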;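 note: 0% = DMSO wells and 100% = medium only without gametocytes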
MEKK2wt confirm: raises or lowers MEK5 binding to wildtype human MEKK2, retest | shares compounds with MEKK3 PB1 HTS | bead flow cytometry, Alexa488-MEK5 binding to MEKK2 WT; actives lie on both sides | binding response (% of control), % at 10 µM | hit rate 2.4% among 5,900 | AID 1892; in the data active = binding response below about 16% or above about 210%; inactive = in between
MEKK2mut-MEK5: signal of MEK5 binding to mutant human MEKK2, retest; shares compounds with MEKK3 PB1 HTS; bead flow cytometry, Alexa488-MEK5 binding to MEKK2 mutant; percent response, % at 10 µM; hit rate 2% among 5,900; AID 1893; in the data active = percent response mostly above about 71%, no sharp cut-off; inactive = mostly below about 38%;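 note: higher means compound restores mutant binding toward wildtype level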
MEKK3 confirm: MEKK3-MEK5 PB1 inhibition, single concentration confirmation | shares compounds with MEKK3 PB1 HTS | bead flow cytometry, Alexa488-MEK5 binding to MEKK3; stronger effect = lower value | binding response (% of control), % at 10 µM | hit rate 1.8% among 5,900;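 active = binding response below 72% of control, or above a set upper limit, though filed actives all read lower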;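 note: 100% = DMSO only wells and 0% = binding blocked by excess unlabeled MEK5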
An asterisk follows results filed as active; . = not tested or not shown; [ ] = remark or other dose. In the library only some 2.4% were active in any assay of this set; here they are far more common.

SMILES	MEKK3 PB1 HTS	MEKK2wt PB1 HTS	Arbovirus inh	MEKK2mut PB1 HTS	Pf gametocyte	MEKK2wt confirm	MEKK2mut-MEK5	MEKK3 confirm
Cn1cccc1/C=C(\C#N)C(N)=S	97	98	.	-3	-24	.	.	.
CC1(C(=O)NCc2ccccn2)C=CCN1C(=O)c1ccccc1 (centres undefined)	50*[inhibitor]	65	-3	1	-5	114	12	110
Cc1ccccc1-n1nc2c(c1NC(=O)/C=C\c1ccc3c(c1)OCO3)CSC2	108	98	-16	-4	.	.	.	.
COc1ccc(/C=C/C(=O)NCC(=O)N/N=C(/C)c2ccco2)cc1	100	101	.	-3	.	.	.	.
CCOC(=O)c1cc(CC)sc1NC(=O)c1cc(OCC)c(OCC)c(OCC)c1	106	110	4	3	.	.	.	.
O=c1oc2ccccc2c(Nc2cccc3cccnc23)c1[N+](=O)[O-]	96	89	-8	-10	6	.	.	.
CCc1cc(=O)oc2cc(C)cc(OCC(=O)C(C)(C)C)c12	72*[inhibitor]	70	-2	-23	-23	101	-1	103
Cn1c(CN2CCCC2)nc2cc(NC(=O)c3cccs3)ccc21	89	90	-7	-2	-7	.	.	.
CCN(CC)CCNC(=O)C1(O)c2cc(Br)ccc2NC(=O)N1c1c(F)cccc1F (centres undefined)	102	105	.	6	.	.	.	.
Cc1ccc(Oc2ccc(-c3nnc(-c4ccccc4)o3)cc2[N+](=O)[O-])cc1C	94	95	11	-3	.	.	.	.
CN1CCN(Cc2ccc(Sc3ccc(Cl)cc3)c([N+](=O)[O-])c2)CC1	107	157*	-34	27	16	122	8	102
CCN1CCN(c2cc(C)c3cc(NC(=O)c4ccc(OC)c(OC)c4)ccc3n2)CC1	105	130	-44	30*	.	126	13	102
CC1CCC2C(=O)N(c3ccc(NC4CCN(Cc5ccccc5)CC4)c([N+](=O)[O-])c3)C(=O)C2C1 (centres undefined)	70*[inhibitor]	106	-10	-8	-26	117	16	103
COc1cc(C(=O)NC(=S)Nc2ccc([N+](=O)[O-])cc2)cc(OC)c1OC	141*	103	1	2	-31	104	4	103
CCOc1ccc(Nc2nc(Cc3nnc(SCC(N)=O)o3)cs2)cc1	78	83	-1	-10	.	.	.	.
C#CCOCCOCCOCCNc1nc(N2CCN(C(=O)[C@H](CCCCN)n3cc([C@@H](N)CC(C)C)nn3)CC2)nc(N2CCN(C(=O)[C@H](Cc3cc4ccccc4[nH]3)n3cc([C@@H](N)Cc4ccc(O)cc4)nn3)CC2)n1	113	187*	-8	60*	.	232*	89*	110
Cc1ccc(C#N)c(SCc2ccccc2F)n1	49*[inhibitor]	59	.	-14	0	104	0	102
CCn1cc(S(=O)(=O)NC(C)c2cc(OC)ccc2OC)cn1 (centres undefined)	106	111	.	9	.	.	.	.
COc1ccccc1/C=C/C(=O)NCC(=O)n1nc(C)cc1C	58*[inhibitor]	59*[inhibitor]	.	-40	2	101	0	104
Cc1nnc(SCc2ccccc2Cl)n(N)c1=O	103	102	-1	4	11	.	.	.
O=C(c1ccccc1)c1ccc(Oc2ncccn2)cc1	0.0*[inhibitor]	-1.0*[inhibitor]	-4	-17	-28	103	2	101
C/C(CC(=O)Nc1cccc(Cl)c1Cl)=N\NC(=O)c1ccccc1C	3.0*[inhibitor]	4.0*[inhibitor]	-7	-18	1	97	4	102
Nc1nonc1C(=O)NCCNCc1c(OCc2ccccc2F)ccc2ccccc12	111	164*	-17	26*	3	146	19	106
CCCNC(=O)Cn1nc([N+](=O)[O-])c([N+](=O)[O-])c1C	60*[inhibitor]	58*[inhibitor]	-2	-3	.	102	0	103
COc1ccc(/C=N/n2cnc3c([nH]c4ccc(F)cc43)c2=O)cc1CN1CCCC1	108	128	.	15	-3	.	.	.
SMILES	MEKK3 PB1 HTS	MEKK2wt PB1 HTS	Arbovirus inh	MEKK2mut PB1 HTS	Pf gametocyte	MEKK2wt confirm	MEKK2mut-MEK5	MEKK3 confirm
CN1CCN(CCCN2c3ccccc3Sc3ccc(C(F)(F)F)cc32)CC1	84	168*	-44	16	.	137	21	106
O=C1C(=O)N(CCCO)C(c2ccc(Br)cc2)/C1=C(\O)c1ccc(Br)cc1 (centres undefined)	111	113	.	28*	2	94	-3	100
Clc1cc(/C=N\NC2=NCCN2)cc(Cl)n1	.	.	.	.	11	.	.	.
CC(=O)c1c(N2CCN(c3ccccc3)CC2)nc(=S)n(-c2ccccc2)c1C	82	23*[inhibitor]	-3	11	.	93	-7	94
C/C=C/c1ccc(OCCOCCNCc2ccccc2)c(OC)c1	113	195*	.	24*	.	156	31	108
CC1(C)Cc2c(c(-c3ccco3)nc3sc4c(NCC5CCCO5)ncnc4c23)CO1 (centres undefined)	143*	102	-13	0	20	104	8	102
O=C(CSc1nc(C2CCCCC2)n(-c2ccccc2)n1)NCCN1C(=O)CSC1=O	104	109	3	11	.	.	.	.
COc1ccc(C2C(C(=O)N3CCCCC3)CC(=O)N2c2ccc(OC)cc2)cc1 (centres undefined)	127*	118	3	4	.	95	-8	95
Cc1ccc(C2=NN(C(=O)c3cccs3)C(c3ccccc3O)C2)cc1 (centres undefined)	85	80	-1	-6	-9	.	.	.
COc1ccc2c(c1)[C@H]1[C@H](CO2)[C@H](c2ccccc2)[C@]2(C)C(=O)N(CC3CCCO3)CC(=O)N12 (some centres undefined)	.	.	.	.	-1	.	.	.
CCOC(=O)N1CCN(S(=O)(=O)c2ccc(C(=O)N(CCCN(C)C)c3nc4ccc(CC)cc4s3)cc2)CC1	102	133	.	19	.	.	.	.
NC(=O)c1oc2ccccc2c1NC(=O)CN1CCCCC1	106	111	-6	9	.	.	.	.
CC(C)(C)c1ccc(OCc2ccc(C(=O)NCc3cccnc3)o2)cc1	100	100	0	2	.	.	.	.
O=C(CSc1nc2c(c(=O)n1-c1ccc(F)cc1)SCC2)NCc1ccco1	124*	120	6	4	.	103	-1	100
COc1ccc(C2CC2C(C)=O)cc1 (centres undefined)	134*	121	6	5	0	98	0	102
O=C(CSc1n[nH]c(=O)n1Cc1ccco1)N1CCOCC1	97	100	.	-3	10	.	.	.
Cc1nc(-c2nc(-c3c(C(=O)NNC(=O)c4ccc(Cl)cc4)noc3C)cs2)cs1	103	107	.	2	-1	.	.	.
